# Experimental data reported in PubChem BioAssay AID504832 (National Center for Advancing Translational Sciences (NCATS), 2011).
# Hit rate of the full screen: of about 310,000 compounds, about 18,000 (5.8%) were called active. About 22% were inconclusive and are not listed. Shown is part of a subset that was picked to be rich in actives. Where a call stands in place of a potency, no number is given. Values without a mark were called inactive. Calls follow the shape of the dose curve; as a rule, active = well fitted inhibition curve with a large enough effect; inconclusive = small, poorly fitted or top-dose-only effect, or another doubt; inactive = no such curve, though single readings can be large or run the other way.
# Assay: Primary qHTS for delayed death inhibitors of the malarial parasite plastid, 48 hour incubation
# Conditions: P. falciparum luciferase growth in erythrocytes; series mostly up to 28.7 µM
# Procedure, shortened: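 First compound was added to culture medium, then infected red cells at 0.1% parasitemia and 2% hematocrit (final). After incubation at 37 C under 5% CO2, luciferase detection reagent was dispensed and light output recorded.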
# Potency is read from the fitted curve at half-maximal effect.
Structure (SMILES),Potency,"activity change, negative = inhibition"
C/C(CC(=O)Nc1ccc(N(C)C)cc1)=N\NC(=O)c1ccccc1F,inactive,
O=C(O)[C@@H](S)[C@H](S)C(=O)O,4.26 µM (active),
O=C(NC(=O)c1ccccc1)Nc1ccccc1O,,-2.78% [at 0.00184 µM]
O=C(CN(CC1CCCO1)C(=O)CNS(=O)(=O)c1ccc(Cl)cc1)NCc1ccccc1 (configuration not stated),inactive,
CCN1C(=O)[C@H]2[C@@H](c3ccc(SC4CCCCC4)c(OC)c3)N[C@@](Cc3ccccc3)(C(=O)OC)[C@H]2C1=O,2.08 µM (active),
CCC1CCC2(CC1)NC(=O)N(CC(=O)Nc1ccc(OC)cc1)C2=O (configuration not stated),inactive,
COc1ccccc1C(=O)Nc1ccc(OCC(=O)N2CCCCC2)cc1,inactive,
O=C(Nc1ncccc1O)c1ccc(S(=O)(=O)N2CCCCCC2)cc1,4.15 µM (active),
CN(C(=O)c1cccc(OC2CCN(S(=O)(=O)N(C)C)CC2)c1)C1CCOC1 (configuration not stated),inactive,
COC(=O)c1c(NC(=O)COc2ccc(Cl)cc2Cl)sc2c1CC(C)(C)NC2(C)C,8.28 µM (active),
Cc1ccccc1NC(=O)Cc1nc(COC(=O)c2cccnc2Cl)cs1,inactive,
COC(=O)C1(C)NC(c2ccc(F)cc2)C2C(=O)N(c3ccccc3)C(=O)C21 (configuration not stated),inactive,
CC(C)[C@@H]1COC(c2cccc(C3=N[C@H](C(C)C)CO3)c2)=N1,inactive,
COc1cc(/C=C/C(=O)N2c3ccccc3Sc3ccc(C(F)(F)F)cc32)cc(OC)c1OC,inactive,
O=C(O)c1ccc(Cn2c(=S)[nH]c3cc(Cl)ccc3c2=O)cc1,inactive,
CCOC(=O)CNC(=O)N1c2ccccc2Sc2ccccc21,inactive,
Cc1cccc(OP(=O)(Nc2c(C)n(C)n(-c3ccccc3)c2=O)Oc2cccc(C)c2)c1,inactive,
Cc1ccc(NC(=O)Cc2nnc(SCC(=O)Nc3nncs3)n2C)cc1,inactive,
C[C@H](NC(=O)c1nc[nH]c1C(=O)NCC(=O)OC(C)(C)C)C(=O)OCc1ccccc1,inactive,
COc1cccc(NC(=O)C2c3cc(OC)c(OC)cc3C(=O)N(C)C2c2cccnc2)c1 (configuration not stated),8.28 µM (active),
COCCCNC(=O)[C@H]1N2C(=O)c3ccccc3C2SC1(C)C (some centres not stated),inactive,
COc1ccc(-n2nc(C(=O)NCC(=O)N3CCN(c4ccccc4OC)CC3)c3ccccc3c2=O)c(OC)c1,1.04 µM (active),
COc1ccc(/C(C)=N/NC(=O)c2ccc3nc[nH]c3c2)cc1,inactive,
O=C(OCC(=O)N1CCc2ccccc21)C1CCCN1S(=O)(=O)c1ccc(Cl)cc1 (configuration not stated),inactive,
Cc1ccc(-c2nnc(Nc3ccc(C(=O)N(C)C)cc3)c3ccccc23)cc1S(N)(=O)=O,9.28 µM (active),
O=C(Oc1ccc2c(c1)CCC2)N1CCOCC1,inactive,

Structure (SMILES),Potency,"activity change, negative = inhibition"
Cc1ccnc(N2C(=O)c3ccc([N+](=O)[O-])cc3C2=O)c1,inactive,
Cc1ccc(C(=O)NCCc2nnc(SCC(=O)Nc3cccc(C(=O)O)c3)n2C)cc1,inactive,
COC(=O)c1ccc(CSc2nnc(N)s2)o1,inactive,
CCCC(C)c1nnc(NC(=O)C2CC(=O)N(c3ccc(OCC)cc3)C2)s1 (configuration not stated),inactive,
O=C(Nc1ccc(N2CCCCC2)cc1)c1cc(S(=O)(=O)N2CCOCC2)ccc1F,inactive,
CCCCCn1c(=O)c(C(=O)Nc2c(C)n(C)n(-c3ccccc3)c2=O)c(O)c2ccccc21,inactive,
O=C1NC[C@@H](Cc2ccc(O)cc2)N(CCc2cccc(F)c2)C1=O,inactive,
CC(C)c1csc(CN2CCC(CO)(Cc3ccccc3)CC2)n1,inactive,
Cc1c(S(=O)(=O)N2CC(C)CC(C)C2)c(=O)n(C)c(=O)n1C (configuration not stated),inactive,
Cc1cccc2cc(CN(C(=O)c3cccs3)c3ccccc3)c(=O)[nH]c12,inactive,
OCC1(Cc2ccccc2C(F)(F)F)CCN(Cc2cccc3cnccc23)CC1,11.7 µM (active),
CCCCn1c(=O)c(C(C)=O)c(O)c2ccccc21,inactive,
Cc1ccc(NC(=O)c2nc[nH]c2C(=O)N[C@@H](CCCCNC(=O)OC(C)(C)C)C(=O)OC(C)(C)C)cc1,13.1 µM (active),
COC(=O)c1nc2n(n1)C(c1ccc([N+](=O)[O-])cc1)C(C(=O)Nc1ccc(Cl)cc1)=C(C)N2 (configuration not stated),1.65 µM (active),
Cc1ccc(C)c(NC(=O)COC(=O)Cn2c(C)csc2=O)c1,inactive,
O=C(CCNC(=O)c1ccc([N+](=O)[O-])cc1)NC1CCCCC1,inactive,
CCOC(=O)C1CCN(S(=O)(=O)c2ccc3c(c2)N(C(C)=O)CCO3)CC1,inactive,
O=C(Cc1ccsc1)N1CCN(S(=O)(=O)c2cc(C(F)(F)F)cc(C(F)(F)F)c2)CC1,inactive,
CCOC(=O)N1CCC(NC(=O)CCc2ccccc2)CC1,inactive,
O=C(NCCN1CCCC(O)C1)c1cc(COc2c(F)cccc2F)on1 (configuration not stated),inactive,
Cc1c(C)c(C)c(S(=O)(=O)NCCc2ccccn2)c(C)c1C,inactive,
O=C(Nc1ccc(OCC(=O)N2CCOCC2)cc1)c1cc(F)c(F)cc1Cl,inactive,
O=C(NCC(=O)N1CCCCCCC1)c1ccccc1Cl,inactive,
COc1cccc2sc(N(CCCN(C)C)C(=O)CCS(=O)(=O)c3ccccc3)nc12,inactive,
O=S(=O)(Nc1cc(S(=O)(=O)N2CCOCC2)ccc1N1CCCC1)c1cccs1,inactive,
C[N+]12CN3CN(CN(C3)C1)C2,13.1 µM (active),
